Test results as given in PubChem BioAssay (NCATS).
Records with an inconclusive call do not appear. Entries that show only a call come without a potency. Values without a mark were called inactive. Activity calls are given as the source filed them. Calls follow the shape of the dose curve; as a rule, active = well fitted curve in the direction sought with a large enough effect; inconclusive = small, poorly fitted or top-dose-only effect, or another doubt; inactive = no such curve, though single readings can be large; an effect the other way counts as inactive or inconclusive.

What was measured:
Hek293T = assay: Primary qHTS to identify gynecologic anti-cancer compounds using libraries of approved drugs and bioactive compounds (AID 1345084); details: Gynecologic cancer cell panel viability, ATPlite luminescence, 48 h, control line for the selectivity index; series mostly up to 57.5 µM; also: nearly all actives have a fitted effect of over 55% in size
Summary of the method: (§1)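 48 h compound exposure at 37 C, 5% CO2; five-point qHTS. ATPlite luminescence readout of cell ATP.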

JEG-3 = assay: as above; details: Gynecologic cancer cell panel viability, ATPlite luminescence, 48 h; series mostly up to 57.5 µM
Summary of the method: as §1

OV90 = assay: as above; details: Gynecologic cancer cell panel viability, ATPlite luminescence, 48 h; series mostly up to 57.5 µM
Summary of the method: as §1

PA-1 = assay: as above; details: Gynecologic cancer cell panel viability, ATPlite luminescence, 48 h; series mostly up to 57.5 µM
Summary of the method: as §1

SKOV3 = assay: as above; details: Gynecologic cancer cell panel viability, ATPlite luminescence, 48 h; series mostly up to 57.5 µM
Summary of the method: as §1

Tov-21-G = assay: as above; details: Gynecologic cancer cell panel viability, ATPlite luminescence, 48 h; series mostly up to 57.5 µM
Summary of the method: as §1

Tov112D = assay: as above; details: Gynecologic cancer cell panel viability, ATPlite luminescence, 48 h; series mostly up to 57.5 µM
Summary of the method: as §1

[1] = Drug repurposing screens with cells derived from glioblastoma tumor samples (AID 1345199); details: GBM patient neurospheres viability, ATP luminescence, 48 h; also: nearly all actives have a fitted effect of over 40% in size; also: potency is read from the fitted curve at half-maximal effect
Summary of the method: (§2)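 Four patient lines of CD133+ GBM neurospheres were screened at several concentrations; hits were retested in those lines plus three slower-growing GBM lines, using 48-hour treatment and ATP-based viability.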

astro = assay: as above; details: viability, ATP luminescence, 48 h; series mostly up to 45.9 µM
Summary of the method: as §2

[2] = at 45.9 µM (top of the series), tumour line B
[3] = at 45.9 µM (top of the series), tumour line D
[4] = at 46.1 µM (top of the series), tumour line C
[5] = at 46 µM (top of the series), tumour line A

OCCOCCN1CCN(C2=Nc3ccccc3Sc3ccccc32)CC1
Potency (Hek293T): inactive | Potency (JEG-3): inactive | Potency (OV90): inactive | Potency (PA-1): inactive | Potency (SKOV3): inactive | Potency (Tov-21-G): inactive | Potency (Tov112D): inactive | activity, negative = cell killing [1, 2]: -22.8% | activity, negative = cell killing [1, 3]: -20.3% | activity, negative = cell killing [1, 4]: 1.64% | Potency ([1]; tumour line A): 11.2 µM (active) | Potency (astro): inactive

CCCCCCCCCCCCSCCOCCO
Potency (Hek293T): inactive | Potency (JEG-3): inactive | Potency (OV90): inactive | Potency (PA-1): inactive | Potency (SKOV3): inactive | Potency (Tov-21-G): inactive | Potency (Tov112D): inactive | activity, negative = cell killing [1, 2]: -1.92% | activity, negative = cell killing [1, 3]: -19.1% | activity, negative = cell killing [1, 4]: 9.86% | Potency ([1]; tumour line A): 35.5 µM (active) | Potency (astro): inactive

COc1cc(O)c(C(=O)c2ccccc2)cc1S(=O)(=O)O
Potency (Hek293T): inactive | Potency (JEG-3): inactive | Potency (OV90): inactive | Potency (PA-1): inactive | Potency (SKOV3): inactive | Potency (Tov-21-G): inactive | Potency (Tov112D): inactive | activity, negative = cell killing [1, 2]: -4.01% | activity, negative = cell killing [1, 3]: -5.06% | activity, negative = cell killing [1, 5]: -20.9% | activity, negative = cell killing [1, 4]: 6.07% | Potency (astro): inactive

COC(=O)C(c1ccccc1Cl)N1CCc2sccc2C1 (configuration not stated)
Potency (Hek293T): inactive | Potency (JEG-3): inactive | Potency (OV90): inactive | Potency (PA-1): inactive | Potency (SKOV3): inactive | Potency (Tov-21-G): inactive | Potency (Tov112D): inactive | activity, negative = cell killing [1, 2]: -13.2% | activity, negative = cell killing [1, 3]: -12.6% | activity, negative = cell killing [1, 4]: 2.17% | Potency ([1]; tumour line A): 28.2 µM (active) | Potency (astro): inactive

N=C(N)N1CCc2ccccc2C1
activity change, negative = cytotoxicity (Hek293T): 5.39% [at 6.55 µM] | activity change, negative = cytotoxicity (JEG-3): -0.277% [at 6.55 µM] | activity change, negative = cytotoxicity (OV90): 0.455% [at 6.55 µM] | activity change, negative = cytotoxicity (PA-1): -0.819% [at 6.55 µM] | activity change, negative = cytotoxicity (SKOV3): -11.6% [at 6.55 µM] | activity change, negative = cytotoxicity (Tov-21-G): -1.06% [at 6.55 µM] | activity change, negative = cytotoxicity (Tov112D): -0.978% [at 6.55 µM] | activity, negative = cell killing [1, 2]: -7.25% | activity, negative = cell killing [1, 3]: 0.46% | activity, negative = cell killing [1, 5]: -7.22% | activity, negative = cell killing [1, 4]: -18.5% | Potency (astro): inactive

Nc1ccc(S(=O)(=O)Nc2cnc3ccccc3n2)cc1
Potency (Hek293T): inactive | Potency (JEG-3): inactive | Potency (OV90): inactive | Potency (PA-1): inactive | Potency (SKOV3): inactive | Potency (Tov-21-G): inactive | Potency (Tov112D): inactive | activity, negative = cell killing [1, 2]: 0.475% | activity, negative = cell killing [1, 3]: 3.34% | activity, negative = cell killing [1, 5]: -15.8% | activity, negative = cell killing [1, 4]: 4.45% | Potency (astro): inactive

CCN(CC)CCNC(=O)COc1ccc(OC)cc1
Potency (Hek293T): inactive | Potency (JEG-3): inactive | Potency (OV90): inactive | Potency (PA-1): inactive | Potency (SKOV3): inactive | Potency (Tov-21-G): inactive | Potency (Tov112D): inactive | activity, negative = cell killing [1, 2]: -17.2% | activity, negative = cell killing [1, 3]: -10.2% | activity, negative = cell killing [1, 5]: -59% | activity, negative = cell killing [1, 4]: -17.2% | Potency (astro): inactive

O=C(O)P(=O)(O)O
Potency (Hek293T): inactive | Potency (JEG-3): inactive | Potency (OV90): inactive | Potency (PA-1): inactive | Potency (SKOV3): inactive | Potency (Tov-21-G): inactive | Potency (Tov112D): inactive | activity, negative = cell killing [1, 2]: -0.165% | activity, negative = cell killing [1, 3]: -25% | activity, negative = cell killing [1, 5]: -23.7% | activity, negative = cell killing [1, 4]: 21.2% | Potency (astro): inactive

CN1CCN(c2cc3c(cc2F)c(=O)c(C(=O)O)cn3-c2ccc(F)cc2)CC1
Potency (Hek293T): inactive | Potency (JEG-3): inactive | Potency (OV90): inactive | Potency (PA-1): inactive | Potency (SKOV3): inactive | Potency (Tov-21-G): inactive | Potency (Tov112D): inactive | activity, negative = cell killing [1, 2]: -7.1% | activity, negative = cell killing [1, 3]: -1.79% | activity, negative = cell killing [1, 5]: -26.7% | activity, negative = cell killing [1, 4]: 5.61% | Potency (astro): inactive

NCCNC(=O)c1ccc(Cl)cn1
Potency (Hek293T): inactive | Potency (JEG-3): inactive | Potency (OV90): inactive | Potency (PA-1): inactive | Potency (SKOV3): inactive | Potency (Tov-21-G): inactive | Potency (Tov112D): inactive | activity, negative = cell killing [1, 2]: -0.687% | activity, negative = cell killing [1, 3]: -7.85% | activity, negative = cell killing [1, 5]: -29.4% | activity, negative = cell killing [1, 4]: -12.2% | Potency (astro): inactive

CCOc1ccccc1C(N)=O
Potency (Hek293T): inactive | Potency (JEG-3): inactive | Potency (OV90): inactive | Potency (PA-1): inactive | Potency (SKOV3): inactive | Potency (Tov-21-G): inactive | Potency (Tov112D): inactive | activity, negative = cell killing [1, 2]: -5.35% | activity, negative = cell killing [1, 3]: -0.0314% | activity, negative = cell killing [1, 5]: -26.8% | activity, negative = cell killing [1, 4]: -1.96% | Potency (astro): inactive

COc1cc(C(=O)NCc2ccc(OCCN(C)C)cc2)cc(OC)c1OC
Potency (Hek293T): inactive | Potency (JEG-3): inactive | Potency (OV90): inactive | Potency (PA-1): inactive | Potency (SKOV3): inactive | Potency (Tov-21-G): inactive | Potency (Tov112D): inactive | activity, negative = cell killing ([1]; at 20 µM (top of the series), tumour line C): -15.6% | activity, negative = cell killing ([1]; at 21.2 µM (top of the series), tumour line B): -6.09% | activity, negative = cell killing ([1]; at 21.2 µM (top of the series), tumour line D): -9.89% | activity, negative = cell killing ([1]; at 21.3 µM (top of the series), tumour line A): -23.1% | Potency (astro): inactive

NCCNc1cccc2ccccc12
Potency (Hek293T): inactive | Potency (JEG-3): inactive | Potency (OV90): inactive | Potency (PA-1): inactive | Potency (SKOV3): inactive | Potency (Tov-21-G): inactive | Potency (Tov112D): inactive | activity, negative = cell killing [1, 2]: -17.3% | activity, negative = cell killing [1, 3]: -24.3% | activity, negative = cell killing [1, 4]: -28% | Potency ([1]; tumour line A): 20 µM (active) | Potency (astro): inactive

CC(C)Cc1ccc(CC(=O)O)cc1
Potency (Hek293T): inactive | Potency (JEG-3): inactive | Potency (OV90): inactive | Potency (PA-1): inactive | Potency (SKOV3): inactive | Potency (Tov-21-G): inactive | Potency (Tov112D): inactive | activity, negative = cell killing [1, 2]: -12.1% | activity, negative = cell killing [1, 3]: -2.06% | activity, negative = cell killing [1, 5]: -12.4% | activity, negative = cell killing [1, 4]: 9.2% | Potency (astro): inactive

OCc1ccccn1
Potency (Hek293T): inactive | Potency (JEG-3): inactive | Potency (OV90): inactive | Potency (PA-1): inactive | Potency (SKOV3): inactive | Potency (Tov-21-G): inactive | Potency (Tov112D): inactive | activity, negative = cell killing [1, 2]: -0.907% | activity, negative = cell killing [1, 3]: 14.9% | activity, negative = cell killing [1, 5]: -24% | activity, negative = cell killing [1, 4]: -5.53% | Potency (astro): inactive

CCOc1cc(OCC)c(C(=O)CCC(=O)O)cc1OCC
Potency (Hek293T): inactive | Potency (JEG-3): inactive | Potency (OV90): inactive | Potency (PA-1): inactive | Potency (SKOV3): inactive | Potency (Tov-21-G): inactive | Potency (Tov112D): inactive | activity, negative = cell killing [1, 2]: -2.96% | activity, negative = cell killing [1, 3]: -2.05% | activity, negative = cell killing [1, 5]: -23.5% | activity, negative = cell killing [1, 4]: -10.2% | Potency (astro): inactive
